Compound activity as filed in PubChem.
A selection: hits, their analogues and other compounds. The true share with any hit is near 2.4%.
ABHD5 PLIN5 PPI: ABHD5-PLIN5 interaction inhibitors, primary screen, cell lysate, split luciferase complementation, luminescence. inhibition, % at 4 µM. Perilipin-5 (Homo sapiens) + 1-acylglycerol-3-phosphate O-acyltransferase ABHD5 (Homo …. AID 602281, 2012. Split G. princeps luciferase complementation, 4 h. 360,000 tested, 0.78% active;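 active means inhibition above the mean inhibition across every tested compound plus 3 SD, cut at about 22% in these data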
Target sequence (Q00G26 whole entry, looked up): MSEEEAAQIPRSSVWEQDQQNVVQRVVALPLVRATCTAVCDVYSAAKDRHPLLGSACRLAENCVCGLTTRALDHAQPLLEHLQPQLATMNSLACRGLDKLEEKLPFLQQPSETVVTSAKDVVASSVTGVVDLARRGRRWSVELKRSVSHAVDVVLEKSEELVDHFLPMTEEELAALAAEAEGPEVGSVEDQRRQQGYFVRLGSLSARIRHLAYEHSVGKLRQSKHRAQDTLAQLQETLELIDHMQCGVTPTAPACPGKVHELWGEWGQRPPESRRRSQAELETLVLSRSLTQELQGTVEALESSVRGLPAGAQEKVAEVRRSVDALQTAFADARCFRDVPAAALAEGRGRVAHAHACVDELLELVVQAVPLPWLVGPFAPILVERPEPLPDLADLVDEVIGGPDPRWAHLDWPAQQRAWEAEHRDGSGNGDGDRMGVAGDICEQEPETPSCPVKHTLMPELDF
Target sequence (Q8WTS1 whole entry, looked up): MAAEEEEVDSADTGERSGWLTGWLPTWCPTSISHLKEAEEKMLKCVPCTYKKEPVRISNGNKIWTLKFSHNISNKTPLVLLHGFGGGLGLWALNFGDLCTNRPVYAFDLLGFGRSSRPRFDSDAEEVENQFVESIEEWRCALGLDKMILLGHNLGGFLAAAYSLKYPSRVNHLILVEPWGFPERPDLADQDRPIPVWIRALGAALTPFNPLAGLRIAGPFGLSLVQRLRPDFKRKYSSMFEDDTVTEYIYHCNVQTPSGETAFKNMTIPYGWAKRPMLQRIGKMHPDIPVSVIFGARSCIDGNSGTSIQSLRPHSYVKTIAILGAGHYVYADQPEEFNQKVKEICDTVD
CRFBP-R2 block: antagonists of CRF-BP/CRF-R2 complex, primary screen, cell-based, HEK293, calcium dye fluorescence, uHTS | CRF-induced calcium fluorescence | 350,000 tested, 0.59% active | AID 588475, 2011 | inhibition, % at 11.8 µM;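 active means inhibition of the ligand-induced calcium signal above about 50% at the single tested concentration, limit read from the data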
NOD2 RIPK2 PPI: NOD2-RIPK2 binding disruptors in cells, primary screen, fluorescence, CHO cells, BLA complementation; CCF4 ratio; inhibition, % at 4.98 µM; 360,000 tested, 0.38% active; in the data active means inhibition above about 21%
TLR4 MyD88 comp: inhibitors of TLR4-MyD88 association in cells, primary screen, cell-based, HeLa CL3-4, BLA complementation, FRET ratio; HeLa CL3-4 TLR4/MyD88 BLA complementation; AID 861, 2007; inhibition, % at 8.4 µM; 200,000 tested, 0.18% active; Toll-like receptor 4 (Homo sapiens) + Myeloid differentiation primary response protein …; in the data active means inhibition above about 25%
TLR9-MyD88 block: inhibitors of TLR9-MyD88 association in cells, primary screen, cell-based, CHO, BLA complementation, fluorescence; 340,000 tested, 0.21% active; AID 504734, 2011; CCF4 FRET ratio; Toll-like receptor 9 (Homo sapiens) + Myeloid differentiation primary response protein …; inhibition, % at 4.98 µM;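 active means inhibition above the mean over all tested compounds plus 3 SD, cut at about 21% in these data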
HTR2A ag: mouse Htr2a agonists via beta-arrestin recruitment, primary screen, cell-based, luminescence | 5-hydroxytryptamine receptor 2A (Mus musculus), P35363 | CHO-K1 mHTR2A beta-arrestin complementation; percent of 30 µM serotonin response | activation, % at 7.6 µM | 360,000 tested, 0.66% active;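 active means activation above a run cutoff, the mean activation of all tested compounds plus 3 SD, cut at about 14% in these data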
ABHD5-PLIN5 conf: ABHD5-PLIN5 interaction inhibitors, confirmation, biochemical, luminescence; shares compounds with ABHD5 PLIN5 PPI; inhibition, % at 4 µM; 2,200 tested, 67% active; in the data active means inhibition above about 23%
HNF4 split-luc: HNF4 dimerization inhibitors, counter-screen for ABHD5-PLIN5 interaction inhibitor project, biochemical, split-luciferase complementation, luminescence | inhibition, % at 4 µM | AID 651674, 2012 | 2,200 tested, 77% active | shares compounds with ABHD5 PLIN5 PPI;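 active means mean inhibition across replicate wells exceeding the computed hit threshold, cut at about 13% in these data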;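 further: light from luciferase halves that rejoin when HNF4 fusion proteins dimerize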
MOR ag counter: OPRM1 agonists via beta-arrestin recruitment, confirmation, counter-screen for mouse HTR2A agonist project, cell-based, luminescence, single concentration; shares compounds with HTR2A ag; U2OS OPRM1 beta-arrestin PathHunter; DMSO 0%, DAMGO 9.3 µM 100%; activation, % at 9.3 µM; 2,300 tested, 5.3% active;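 active means mean activation above the mean of DMSO-only wells plus 3 SD, cut at about 0.5% in these data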
m5-HT2A ag conf: mouse HTR2A agonists, beta-arrestin recruitment, confirmation, cell-based, luminescence, CHO-K1 PathHunter, triplicate. DMSO 0%, 30 µM serotonin 100%. activation, % at 7.6 µM. shares compounds with HTR2A ag. 2,300 tested, 19% active. AID 624381, 2012;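 active means mean activation across triplicates above the hit threshold derived in the original primary screen, cut at about 15% in these data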
NOD2 RIPK2 conf: NOD2-RIPK2 binding disruptors, retest, confirmation, fluorescence, CHO cells, BLA complementation, triplicate. shares compounds with NOD2 RIPK2 PPI. CCF4 FRET. inhibition, % at 4.98 µM. 1,200 tested, 70% active;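 active means mean inhibition across replicates above a set limit taken from the earlier primary screen, cut at about 21% in these data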
BLA counter: NOD2-RIPK2 counterscreen BLA reporter activity; 1,200 tested, 57% active; inhibition, % at 4.98 µM; shares compounds with NOD2 RIPK2 PPI; CHO BLA reporter, CCF4 FRET ratio;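 active means mean inhibition above the low-control mean inhibition plus three low-control SD, cut at about 11% in these data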
Numbers stand for hits; i = inactive; nt = no result shown.

SMILES | ABHD5 PLIN5 PPI | CRFBP-R2 block | NOD2 RIPK2 PPI | TLR4 MyD88 comp | TLR9-MyD88 block | HTR2A ag | MOR ag counter | m5-HT2A ag conf | others
COc1ccccc1OCCn1ccnc1 | i | i | i | nt | i | 16 | i | i
Cc1onc(-c2c(Cl)cccc2Cl)c1C(=O)N1CCOCC1 | i | i | i | nt | i | 17 | i | i
Cc1cccc(C)c1NC(=O)C1C(c2ccc3c(c2)OCO3)=Nc2ccccc2N1C(=O)c1cccc2ccccc12 (stereo not given) | i | nt | i | nt | nt | i | nt | nt
CCOC(=O)C1=C[C@@H](C(C)(C)C)N(S(=O)(=O)c2ccc(C)cc2)[C@H]1c1ccc(C)cc1 | i | nt | i | nt | nt | i | nt | nt
CCCCCNC(=O)C(c1ccc(OC)cc1)n1c(=O)c(-c2ccco2)nc2ccccc21 (stereo not given) | 71 | nt | i | nt | nt | i | nt | nt | ABHD5-PLIN5 conf=96;HNF4 split-luc=62
COc1ccc(NC(=O)CSc2nc3ccccc3c(=O)n2CCCN2CCC(C)CC2)c(OC)c1 | i | i | i | i | i | 61 | i | 18
Cc1ccc(-c2cc(C(=O)NCc3ccco3)c3ccccc3n2)s1 | 35 | i | i | i | i | 16 | i | i | ABHD5-PLIN5 conf=i;HNF4 split-luc=16
Cc1ccccc1-n1c(=O)cc(N2CCN(C(=O)c3ccco3)CC2)[nH]c1=O | 25 | i | i | i | i | 24 | i | i | ABHD5-PLIN5 conf=i;HNF4 split-luc=i
C#CCOCCOCCOCCNc1nc(N2CCN(C(=O)Cn3cc(CCCCN)nn3)CC2)nc(N2CCN(C(=O)Cn3cc(CC(C)O)nn3)CC2)n1 (stereo not given) | i | i | i | i | i | i | nt | nt
O=c1c(CN2CCN(c3cccc(Cl)c3)CC2)coc2c(Cl)cc(Cl)cc12 | i | i | i | i | i | 16 | i | i
CN(C)CC(C(=O)c1ccccc1)c1ccccc1 (stereo not given) | 31 | i | 23 | i | i | i | nt | nt | ABHD5-PLIN5 conf=i;HNF4 split-luc=100;NOD2 RIPK2 conf=i;BLA counter=i
CCCc1c(-c2ccc(F)cc2F)ncn1Cc1cccc(-c2ccccc2)c1 | i | nt | i | nt | nt | i | nt | nt
Nc1ccc(N2CCN(c3ccc(Cl)c(Cl)c3)CC2)cc1 | i | i | i | i | i | 35 | i | i
COc1cncc(C#Cc2ccccn2)c1 | i | nt | i | nt | nt | i | nt | nt
CCCCN(C=O)c1c(CC)nc2c(OCC(=O)N3CCOCC3)cccn12 | i | nt | i | nt | nt | 16.4 | i | i
COc1ccc2[nH]cc(CCNC(=O)C3CCCCC3)c2c1 | i | i | i | nt | i | 15 | i | i
CCOC(=O)C1=C(CS(=O)(=O)c2ccccc2)NC(=O)NC1c1ccccc1OCC (stereo not given) | i | i | i | i | i | 17 | i | i
CC(=O)Oc1c(Cl)cc(N(C(C)=O)S(=O)(=O)c2ccccc2)c2ccccc12 | 58 | i | i | nt | nt | i | nt | nt | ABHD5-PLIN5 conf=49;HNF4 split-luc=15
COc1ccc(CNC(=O)C[C@H]2C[C@H](C(=O)N3CCOCC3)[C@@]3(CCC4CCCC4)c4[nH]c5cc(-c6ccco6)ccc5c4CCN3C2=O)cc1OC | 29 | i | i | nt | i | i | nt | nt | ABHD5-PLIN5 conf=i;HNF4 split-luc=13
CCO[C@@H]1OC(C(=O)O)=C[C@H](c2ccccc2)[C@H]1CCCO | i | i | i | nt | i | i | nt | nt
N#C/C=C(/N)N1CCN(c2ccc(Cl)c(Cl)c2)CC1 | i | i | i | i | i | 35 | i | 19
CC12CCC(/C(=C/NNc3ccc([N+](=O)[O-])cc3[N+](=O)[O-])C1=O)C2(C)C (stereo not given) | i | i | i | nt | i | i | nt | nt
Cc1ccc(-c2ccnc(=S)[nH]2)cc1 | i | i | i | i | i | 15 | i | i
CCOC(=O)NC(=O)COC(=O)CNC(=O)c1cccc(OC)c1 | i | i | i | i | i | 20 | i | i
COc1cc(NC(=O)c2c(F)c(F)c(OC)c(F)c2F)ccc1NC(=O)c1cccs1 | i | i | i | nt | i | 16 | i | i
SMILES | ABHD5 PLIN5 PPI | CRFBP-R2 block | NOD2 RIPK2 PPI | TLR4 MyD88 comp | TLR9-MyD88 block | HTR2A ag | MOR ag counter | m5-HT2A ag conf | others
CCCc1[nH]nc2c1C(c1ccsc1)C(C#N)=C(N)O2 (stereo not given) | i | i | i | i | i | 21 | i | i
O=C(Nc1ccc2c(c1)OCCO2)C(c1ccncc1)n1c(=O)c(-c2ccco2)nc2ccccc21 (stereo not given) | i | nt | i | nt | nt | i | nt | nt
Cc1[nH]c2ccccc2c1C(=O)C(=O)NCCc1c[nH]c2ccccc12 | i | i | i | nt | i | 15 | i | i
COc1ccc(NC(=O)C2(C)CCN2Cc2ccccc2Cl)cc1OC (stereo not given) | i | nt | i | nt | nt | i | nt | nt
O=C1NCCCCC1NS(=O)(=O)c1ccccc1 (stereo not given) | i | i | i | nt | i | i | nt | nt
COc1ccc(CN2C(=O)C(CC(=O)NCC3CCCCC3)CC(C(=O)N(C)C)=C2C)cc1 (stereo not given) | i | i | i | nt | i | i | nt | nt
Cc1ccc(Cc2c(-c3ccco3)nc3c4ccccc4ccn23)cc1 | i | nt | i | nt | nt | i | nt | nt
O=C(Nc1cccc(-c2cscn2)c1)C1CCN(Cc2ccc(CO)o2)CC1 | i | i | i | nt | i | i | nt | nt
CN1OC[C@@H]2CN3C(=O)N(c4ccccc4)c4ccccc4[C@@H]3C[C@@H]21 | i | nt | i | nt | nt | i | nt | nt
COc1ccc(C=CC(=O)c2ccc3cc(OC)c(OC)cc3c2)cc1OC | 41 | i | i | nt | i | 17 | i | i | ABHD5-PLIN5 conf=41;HNF4 split-luc=26
COc1cc(NC(=O)c2cc(OC)c(OC)c(OC)c2)ccc1NC(=O)c1cccs1 | i | i | i | nt | i | i | nt | nt
Cc1cc(NC(=O)CSc2nnc(-c3cccc(Cl)c3)o2)no1 | i | i | i | nt | i | i | nt | nt
O=C(Cc1c(O)c2ccccc2[nH]c1=O)N(Cc1ccccc1)Cc1ccccc1 | i | i | i | i | i | i | nt | nt
